# Sm TGR block: qHTS Assay for the Inhibitors of Schistosoma Mansoni Peroxiredoxins | Schistosoma mansoni thioredoxin glutathione reductase (TGR), Q962Y6 | purified TGR, DTNB reduction, TNB absorbance 405 nm | Potency, µM (doses to about 114 µM), usual class: inhibitors | 360,000 compounds, 3% hits | AID 485364, 2010; active means well fitted inhibition curve with a large enough effect; inconclusive means small, poorly fitted or top-dose-only effect; inactive means no such curve, though single readings can be large or run the other way; further: nearly all actives have a fitted effect of over 60% in size
#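 First, TGR (20 nM dispensed) and NADPH were mixed with compound. Second, a 15 min room-temperature incubation followed. Third, further NADPH and then DTNB were added to start the reaction. Finally, TNB absorbance was monitored kinetically.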
# FMDV inh: High Throughput Screening for Foot and Mouth Disease Virus Antivirals. Potency, µM (titrated, usually from 57.9 µM), actives largely listed as inhibitors. FMDV antiviral cell-based qHTS. 410,000 compounds, 1.2% hits; calls by dose curve; tested in HEK293T cells; further: read-out not given here; nearly all actives have a fitted effect of over 45% in size
# Shiga inhibitor: A qHTS for Small Molecule Inhibitors of Shiga Toxin. Vero cells, Shiga toxin protein synthesis inhibition reporter. inhibition, % at 38.7 µM. 290,000 compounds, 9.2% hits. AID 2315, 2010; in the data active means inhibition mostly above about 28%, no sharp cut-off; inactive means mostly below about 43%
# CHX counter: Cycloheximide Counterscreen for Small Molecule Inhibitors of Shiga Toxin; 300,000 compounds, 12% hits; cell reporter, cycloheximide protein synthesis inhibition counterscreen; max response, %; in the data active means max response mostly above about 13%, no sharp cut-off; inactive means mostly below about 14%; further: read at 38.3 µM for the half of the compounds with a filed dose
# Hits are given with their value; – = inactive; ? = inconclusive; · = no result given; + = active, no number. Most compounds without a hit are left out; they make up all but 12% or so of the library.
SMILES,Sm TGR block,FMDV inh,Shiga inhibitor,CHX counter
CCOC(=O)/C(C#N)=C\c1cccnc1,·,–,–,–
Cc1csc(=N)n1-c1ccc(Cl)cc1,–,·,176.0,58.9
CCCOc1ccc(CCC(=O)N/N=C/c2ccco2)cc1,–,–,–,–
CC(=O)N1N=C(c2ccccc2)CC1c1ccc2c(c1)OCO2 (stereo not given),–,–,–,–
N/C(=N\OCc1ccccc1)c1nonc1N,–,–,99,55
CCOC(=O)c1c(C)oc2ncnc(Nc3ccc(OC)c(OC)c3)c12,–,–,·,·
CCOc1ccc(NC(=O)c2ccccc2O)cc1,–,–,–,12.1
Cc1ccc(N(C)S(=O)(=O)c2nnc(NC(=O)C3CCCCC3)s2)cc1,–,–,–,–
CCC(C)(C)n1nnnc1C(c1ccccc1OC)N1CCN(C(=O)c2ccco2)CC1 (stereo not given),–,–,–,11
COc1ccccc1NC(=O)CSc1nnc(NC(=O)NC2CCCCC2)s1,–,–,·,·
C=CCNC1=C(Cl)C(=O)N(c2ccccc2Cl)C1=O,44.7µM,·,–,–
Cc1ccc(/C=C/C(=O)N2CCCC(C)C2)cc1 (stereo not given),–,–,+,64
Cc1nc([N+](=O)[O-])c(N2CCN(Cc3ccccc3)CC2)n1Cc1ccccc1,–,–,–,–
CC(=O)c1c(C)[nH]c(C(=O)OCc2ccc([N+](=O)[O-])cc2)c1C,–,–,56,15
COc1cc(C)c(CN2CCOc3ccc(C(O)c4cccnc4)cc3C2)cc1C (stereo not given),·,–,·,·
Cc1cc(Nc2cccc(C(F)(F)F)c2)nc2ccc(NC(=O)c3cncc(Br)c3)cc12,–,32µM,·,·
CCCCCNC(=O)c1cc2c(=O)n3ccccc3nc2n1C,–,–,·,·
COc1ccc(Oc2nc(C(F)(F)F)nc3ccccc23)cc1,–,?,–,–
COCc1cc(C)nc2sc(C(=O)Nc3nccs3)c(N)c12,–,–,–,42
O=[N+]([O-])c1cccc(N/N=C/c2cccc(O)c2O)c1,–,–,85,40
COc1ccc(C(=O)/C=C2\C(=O)Nc3ccc(Br)cc32)cc1,·,–,·,·
Cc1nc(Cl)sc1C(=O)Nc1ccccc1,–,–,–,11
O=C1C(=O)N(C2CCN(S(=O)(=O)c3ccccc3)CC2)CCN1Cc1ccccc1,–,–,·,·
CCS(=O)(=O)N1CC(=O)N(c2cccc(C)c2C)C(C)(C(=O)NC2CCCCCC2)C1 (stereo not given),–,–,·,·
S=C(NCc1ccccc1)NC1CCCCC1,–,–,–,–
SMILES,Sm TGR block,FMDV inh,Shiga inhibitor,CHX counter
COc1ccccc1OCC(=O)c1[nH]c(C)c(C(C)=O)c1C,–,20µM,–,–
CSc1ccc(/C=C/C(=O)c2ccc(NC(C)=O)cc2)cc1,–,–,59,33
COC(=O)c1sc2ccccc2c1S(=O)(=O)N1CCN(c2ccc(C(C)=O)cc2)CC1,–,–,·,·
Cc1ccc(C)c(N2CCN(C(=O)c3ccc4c(Cl)c5c(nc4c3)CCCC5)CC2)c1,–,–,·,·
CC(C)c1nn2c(=O)cc(COC(=O)c3ccc(NC(=O)c4ccccc4Cl)cc3)nc2s1,–,?,·,·
O=C(CN1C(=O)COc2ccccc21)NCCc1ccc(Cl)cc1,–,–,·,·
Fc1cc(F)cc(-c2c(-c3ccccc3)ncc3ccc(F)cc23)c1,45µM,–,·,·
Cc1cccc(Nc2nnc(SCC(=O)Nc3ccccc3[N+](=O)[O-])s2)c1C,–,?,–,26.7
CN(Cc1ccccc1)c1ccc2cc(S(=O)(=O)N3CCCCC3)ccc2n1,–,–,·,·
C/C(=N\NC(=O)c1ccc(F)cc1)c1ccc(N2CCOCC2)cc1,–,–,74,21
NC(=O)C1=C[C@H](c2ccc(C(F)(F)F)cc2)C[C@H](OCCCCO)O1,?,–,–,–
COc1ccc(N2Cc3ccc(C(=O)N/N=C\c4ccc(O)cc4O)cc3C2)cc1,28.2µM,·,–,–
CN(C)/C=N/c1nc(-c2ccc3c(c2)OCO3)cs1,–,–,178,53
O=[N+]([O-])c1nn(-c2cccc(Cl)c2)n(O)c1=NCc1cccnc1,–,–,–,23
Brc1ccc(-c2nc(N/N=C/c3cccnc3)c3ccccc3n2)cc1,–,?,103.4,31.6
CC(C)(C)OC(=O)N1CCC(c2c(C(=O)NCc3ccco3)cnn2-c2ccccc2)CC1,–,–,·,·
c1ccc(Cc2nn3c(COc4ccccc4)nnc3s2)cc1,–,–,60,13
Cc1cccc(NC(c2nnc(-c3ccccc3)o2)c2ccc(F)cc2Cl)c1C (stereo not given),–,–,·,·
CC(=O)N(Cc1ccc2c(c1)OCO2)C1CC(=O)N(CCc2ccccc2)C1=O (stereo not given),22µM,–,–,–
Cc1c(CNC2CCCCCC2)c(C(=O)O)c(C)n1Cc1ccc(F)cc1Cl,–,–,·,·
CCOC(=O)c1cnn2c(C)cc(-c3ccccc3)nc12,–,–,68.2,36.1
Cc1cccc(NC(=O)CNC(=O)CSc2ncccn2)c1C,·,–,·,·
CC(C)(C)c1ccc(C(=O)NCC(c2cccs2)S(=O)(=O)c2cccs2)cc1 (stereo not given),35.5µM,–,·,·
Fc1ccc(CSc2nnc(-c3cccnc3)o2)cc1,–,–,–,17
Cc1ccccc1N=Nc1c(C)[nH]n(-c2ccccc2)c1=O,–,–,–,–
SMILES,Sm TGR block,FMDV inh,Shiga inhibitor,CHX counter
O=C(CNC(=O)c1ccco1)N/N=C/c1c[nH]c2ccccc12,–,–,–,–
O=C1Nc2cc(Cl)c(Cl)cc2N(O)N1c1ccccc1,–,·,–,30.2
Cc1cc(O)c(C(c2cccc(F)c2)N2CCN(c3ccccc3)CC2)c(=O)n1Cc1ccco1 (stereo not given),3.2µM,–,·,·
CC(=O)Nc1ccc(NC(=O)c2ccco2)cc1,–,–,71.2,30.7
O=C(O)CCS(=O)(=O)c1nc(-c2cccs2)cc(C(F)(F)F)n1,50µM,–,–,–
Cc1ccc(Cl)cc1NC(=O)C(NS(=O)(=O)c1cccc2nsnc12)c1ccccc1 (stereo not given),–,–,·,·
Cc1ncc(CO)c2c1Oc1nc(-c3ccc(Cl)cc3)nc(SCC(=O)N3CCCCC3)c1C2,40µM,–,·,·
Cc1c(C(=O)OCC2CCCCC2)[nH]c2c1C(=O)CC(c1ccccc1Cl)C2 (stereo not given),–,–,·,·
CC(C)(C)c1ccc(NC(=O)COC(=O)C2CCCC2)cc1,–,–,·,·
CCCOc1ccc(Nc2cc(C)nc(C)n2)cc1,–,–,·,·
